From the supplement of paper PMC13380429

Test system: Vero E6 infected with SARS-CoV-2
Assay: inhibition of SARS-CoV-2 cytopathic effect; higher = more antiviral protection, active = above 15
Details: 48 h

Measured: inhibition of SARS-CoV-2 cytopathic effect

O=C1[C@@H]2[C@H]3CC[C@H](C3)[C@@H]2C(=O)N1C[C@@H]1CCCC[C@H]1CN1CCN(c2nsc3ccccc23)CC1 [lurasidone]
inactive: 1 nM -0.28% | 8.33 nM 0.05% | 100 nM 1.73% | 833.33 nM 3.11% | 10000 nM -6.2%

COc1ccnc(C[S+]([O-])c2nc3cc(OC(F)F)ccc3[nH]2)c1OC (stereo not given) [pantoprazole]
inactive: 1 nM -1.17% | 8.33 nM -2.35% | 100 nM -4.09% | 833.33 nM 0.78% | 10000 nM 0.79%

NCCc1c[nH]c2ccc(C(N)=O)cc12 [5-carboxamidotryptamine]
active: 833.33 nM 15.1%
inactive: 1 nM 2.2% | 8.33 nM 0.54% | 100 nM 3.52% | 10000 nM 1.89%

Cc1cc(Nc2nc(N[C@@H](C)c3ncc(F)cn3)ncc2Cl)[nH]n1
inactive: 1 nM -1.19% | 8.33 nM -0.46% | 100 nM -0.68% | 833.33 nM 0.25% | 10000 nM 0.25%

Cc1cc(-c2nc3cc(F)ccc3s2)ccc1NC(=O)[C@@H](N)CCCCN [phortress]
inactive: 1 nM -1.03% | 8.33 nM -0.88% | 100 nM -0.54% | 833.33 nM -2.21% | 10000 nM -5.43%

CCCCOc1cc(C(=O)NCCN(CC)CC)c2ccccc2n1 [cinchocaine]
inactive: 1 nM -2.14% | 8.33 nM -0.71% | 100 nM 1.11% | 833.33 nM 3.8% | 10000 nM 0.77%

C[C@H]1O[C@H](O[C@H]2[C@H](O)[C@@H](O)[C@@H](O[C@H]3[C@H](O)[C@@H](O)C(O)O[C@@H]3CO)O[C@@H]2CO)[C@H](O)[C@@H](O)[C@@H]1N[C@H]1C=C(CO)[C@@H](O)[C@H](O)[C@H]1O (stereo not given in full) [acarbose]
inactive: 1 nM 0.51% | 8.33 nM 1.35% | 100 nM -0.08% | 833.33 nM -0.03% | 10000 nM -0.32%

COc1ccc(C(=O)NCc2ccc(OCCN(C)C)cc2)cc1OC [itopride]
inactive: 1 nM 0.25% | 8.33 nM -0.19% | 100 nM 1.77% | 833.33 nM -0.42% | 10000 nM 0.72%

O=C(N[C@H]1CN2CCC1CC2)c1ccc(Cl)cc1
inactive: 1 nM 1.35% | 8.33 nM 0.97% | 100 nM 1.21% | 833.33 nM 0.86% | 10000 nM 1.51%

O=C(O)c1ccccc1Nc1cccc(OCc2ccc3ccccc3n2)c1
inactive: 1 nM -0.27% | 8.33 nM 2.38% | 100 nM 0.56% | 833.33 nM 0.3% | 10000 nM -0.51%

CC(C)[C@H](O)C(=O)N[C@@H](C)C(=O)N[C@@H]1C(=O)N(C)CCc2ccccc21 [semagacestat]
inactive: 1 nM -0.47% | 8.33 nM 3.54% | 100 nM -1.88% | 833.33 nM -1.76% | 10000 nM -3.08%

N[C@H]1C[C@@H]1c1ccccc1 (racemic) [tranylcypromine]
inactive: 1 nM 0.8% | 8.33 nM -0.11% | 100 nM -0.1% | 833.33 nM 0.19% | 10000 nM 2.21%

Cc1cc(-c2ccc(/N=N/c3ccc4c(S(=O)(=O)O)cc(S(=O)(=O)O)c(N)c4c3O)c(C)c2)ccc1/N=N/c1ccc2c(S(=O)(=O)O)cc(S(=O)(=O)O)c(N)c2c1O [evans-blue]
inactive: 1 nM -1.16% | 8.33 nM -4.89% | 100 nM 2.16% | 833.33 nM -0.35% | 10000 nM -17.6%

C[C@@H]1O[C@@H](O[C@@H]2[C@@H](O)[C@H](OCCc3ccc(O)c(O)c3)O[C@H](CO)[C@H]2OC(=O)/C=C/c2ccc(O)c(O)c2)[C@H](O)[C@H](O)[C@H]1O [verbascoside]
inactive: 1 nM -0.06% | 8.33 nM -0.95% | 100 nM 0.7% | 833.33 nM -1.19% | 10000 nM -1.48%

O=C1OC(CN2CCOCC2)CN1/N=C/c1ccc([N+](=O)[O-])o1 (stereo not given) [furaltadone]
inactive: 1 nM -10.1% | 8.33 nM -5.96% | 100 nM -8.17% | 833.33 nM -6.67% | 10000 nM -6.1%

C[C@@H]1c2ccccc2CN1CC1=NCCN1 (racemic)
inactive: 1 nM -1.04% | 8.33 nM -0.79% | 100 nM -0.96% | 833.33 nM 1.02% | 10000 nM -0.71%

Nc1nc(-c2nn(Cc3ccccc3F)c3ncccc23)ncc1C1CC1
inactive: 1 nM 1.54% | 8.33 nM 2.15% | 100 nM -0.39% | 833.33 nM -2.42% | 10000 nM -5.17%
